# Compounds with a hit are over-represented: about 4% of the library has one in this group of screens.
# HEK293 cAMP ctrl – qHTS Assay for Agonists of the Thyroid Stimulating Hormone Receptor: Activators of Intracellular cAMP Concentrations in Parental HEK 293. parental HEK293 CNG cAMP sensor, membrane potential fluorescence. 73,000 tested, 2.5% active. Potency, µM (titrated, usually from 57.1 µM), without a hit: top-dose activation, most hits filed as activators; also: % of control where 0% means no effect; nearly all actives have a fitted effect of over 55% in size
#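 Counterscreen for endogenous-receptor signalling: CNG-channel HEK 293 cells report cAMP rise by membrane depolarization. After 60 min dye equilibration with 100 uM RO 20-1724, compounds incubated 30 min before bottom-read fluorescence at 590 nm.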
# Casp7 inh – qHTS Assay for Allosteric/Competitive Inhibitors of Caspase-7; Potency, µM (doses to about 57.5 µM), inactives show at the top dose activity change, negative = inhibition, usual class: inhibitors; AID 889, 2007; 75,000 tested, 0.02% active; P55210; recombinant caspase-7, Ac-DEVD-AFC fluorescence rate; active = well fitted inhibition curve with a large enough effect in the main read-out, with a control signal flat, not every such curve was filed as active; inconclusive = small, poorly fitted or top-dose-only effect, or a change in a side signal; also: % of control where 0% means no effect
# Target sequence (P55210 24-198 limits assumed): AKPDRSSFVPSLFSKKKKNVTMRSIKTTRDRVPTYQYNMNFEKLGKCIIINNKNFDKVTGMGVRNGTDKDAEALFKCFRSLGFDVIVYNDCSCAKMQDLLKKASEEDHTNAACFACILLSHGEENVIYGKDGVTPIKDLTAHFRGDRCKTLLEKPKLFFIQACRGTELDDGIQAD
# Target sequence (P55210 207-303 limits assumed): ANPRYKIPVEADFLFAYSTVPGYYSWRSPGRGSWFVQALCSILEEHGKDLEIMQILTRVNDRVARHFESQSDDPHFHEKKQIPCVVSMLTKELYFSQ
# Casp1 inh – qHTS Assay for Allosteric/Competitive Inhibitors of Caspase-1. P29466. Caspase-1 enzyme, Ac-WEHD-AFC fluorogenic rate. Potency, µM (doses to about 57.5 µM), for the others: top-dose activity change, negative = inhibition, actives largely listed as inhibitors. 75,000 tested, 0.03% active. AID 900, 2007;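 also: plate controls were vehicle for no effect and no substrate for full effect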
# Target sequence (P29466 120-297 limits assumed): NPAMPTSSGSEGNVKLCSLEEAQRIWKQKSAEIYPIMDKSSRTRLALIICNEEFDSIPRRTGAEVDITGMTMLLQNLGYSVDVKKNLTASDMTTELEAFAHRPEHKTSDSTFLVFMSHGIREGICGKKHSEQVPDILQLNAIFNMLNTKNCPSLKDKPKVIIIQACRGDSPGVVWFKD
# Target sequence (P29466 317-404 limits assumed): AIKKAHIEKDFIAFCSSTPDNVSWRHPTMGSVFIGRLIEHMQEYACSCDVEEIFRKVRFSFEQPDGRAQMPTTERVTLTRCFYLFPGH
# Bst PK mod – Pyruvate Kinase; purified pyruvate kinase, luminescence ATP production; ribose 5-phosphate activator present at AC10; Potency, µM; 51,000 tested, 1.2% active; AID 361, 2006; in the data active = potency below about 11 µM; inconclusive = mostly about 12 µM to 25 µM;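 the screen sought inhibitors and activators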;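 also: scaled between full activation by ribose 5 phosphate and full inhibition by luteolin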
# GBA activity – Glucocerebrosidase; AID 360, 2006; Lysosomal acid glucosylceramidase (Homo sapiens), P04062; purified enzyme, resorufin glucoside fluorescence (screen aimed at inhibitors), 20 min; 48,000 tested, 1.1% active; Potency, µM; in the data active = potency below about 15 µM; inconclusive = mostly about 16 µM to 33 µM;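 also: the screen sought inhibitors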
#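 Normal human glucocerebrosidase (0.2 nM final) was assayed with resorufin β-D-glucopyranoside (30 uM final) in 50mM citric acid/KH2PO4, 10mM sodium taurocholate, 0.01% tween-20, pH 5.9. Compounds were titrated; fluorescence (Ex 548, Em 600) read after 20 min at RT.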
# TSHR agonist – qHTS Assay for Agonists of the Thyroid Stimulating Hormone Receptor; HEK293-CNG-TSHR cells (CNG channel as cAMP sensor), membrane potential dye, cAMP; Thyrotropin receptor (Homo sapiens), P16473; 73,000 tested, 0.48% active; AID 926, 2007; Potency, µM (series often up to 57.1 µM), without a hit: at the top dose activation, usual class: activators; active = well fitted activation curve with a large enough effect in the main read-out, with a control signal flat, not every such curve was filed as active; inconclusive = small, poorly fitted or top-dose-only effect, or a change in a side signal; inactive = no such curve, though single readings can be large or run the other way; % of control where 0% means no effect;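 also: the control signal comes from parental cells without the receptor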
#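 HEK 293 cells stably expressing TSHR and a cAMP-gated CNG channel; parental CNG-only cells as counterscreen. Cells preloaded 60 min with membrane potential dye plus 100 uM RO 20-1724, then compound 30 min; fluorescence read at 590 nm.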
# Starred values were filed as active, the others as inactive; i = inactive; ? = inconclusive; / = no result given; [ ] = another dose, or the depositor's remark. Unless noted, calls follow the shape of the dose curve; as a rule, active = well fitted curve in the direction sought with a large enough effect; inconclusive = small, poorly fitted or top-dose-only effect, or another doubt; inactive = no such curve, though single readings can be large; an effect the other way counts as inactive or inconclusive. Potency is read from the fitted curve at half-maximal effect.
SMILES,HEK293 cAMP ctrl,Casp7 inh,Casp1 inh,Bst PK mod,GBA activity,TSHR agonist
O=C(OCc1ccc(F)cc1Cl)c1ccccn1,-3.2%,-2.4%,-4.6%,>57,>76.9,-3.1%
COc1ccc(NC(=O)c2ccco2)cc1NC(=O)c1cccc(OC(C)C)c1,?,-1.9%,-0.1%,>57,9.83*,?
COC(=O)c1cccc(NC(=O)c2cc3sccc3n2C)c1,12.6µM*,0.8%,-3.7%,/,>76.9,?
C/C(=N/O)[C@@H]1C[C@H](CC(=O)O)C1(C)C,-0.4%[11.4 µM],-1.9%[11.5 µM],-1.6%[11.5 µM],/,/,2.8%[11.4 µM]
COc1ccc(C(=O)CSc2nnnn2Cc2ccccc2)cc1,22.0%,7.5%,-4.0%,>57,>76.9,15.7%
COc1cccc(C2=CC(c3ccc(C)cc3)n3ncnc3N2)c1 (stereo unspecified),15.8µM*,?,/,/,>76.9,?
CCCn1c(=O)c2ccccc2n2c(SCc3nc4ccccc4s3)nnc12,?,-0.6%,-0.3%,/,>76.9,?
O=c1c(-c2cccs2)nc2cnc(N3CCNCC3)nc2n1CCc1ccccc1,-35.7%,?,/,/,/,?
COc1ccc(CNc2nc(-c3ccccc3OC)nc3ccccc23)c(OC)c1,-40.5%,-3.1%,-2.2%,/,/,?
C[C@H](Br)C(=O)c1ccc2cc(Br)c3ccccc3c2c1,-5.3%[11.4 µM],0.4%[11.5 µM],-0.4%[11.5 µM],/,/,-0.8%[11.4 µM]
COCCN(C(=O)CCCC(=O)Nc1ccccn1)C(C(=O)NC1CCCCC1)c1ccc(C)cc1 (stereo unspecified),7.94µM*,-2.3%,-0.1%,>57,>76.9,?
Cc1cc(NS(=O)(=O)c2ccc(NC(=O)c3ccco3)cc2)no1,-19.4%,3.4%,-2.0%,>57,>76.9,6.4%
Cc1cc(S(=O)(=O)N(Cc2ccccc2)Cc2ccc(N(C)C)cc2)ccc1-n1cnnn1,-5.1%,-1.6%,-3.1%,>57,8.48*,9.6%
O=C(O)CCCCCNc1nc(=S)[nH]c2ccccc12,16.7%,-1.5%,-3.7%,>57,7.73*,-4.0%
O=C(CSc1nnc(-c2ccncc2)n1Cc1ccco1)c1ccc(Cl)cc1,?,-0.8%,-1.4%,>57,>76.9,?
Clc1ccccc1CSc1nnc(-c2ccccn2)n1Cc1ccco1,2.9%,-6.2%,1.9%,>57,/,3.3%
CN1/C(=C/C(=O)c2nc(S(C)(=O)=O)ncc2Cl)C(C)(C)c2ccccc21,-11.5%,-13.6%,-12.3%,>57,>76.9,-4.3%
Cc1ccc(OCCSc2cc(C)nc(N)n2)cc1,?,-5.9%,-3.0%,/,/,?
CC(C)C(=O)NC(=O)C1CCCN1C(=O)/C=C/c1ccccc1 (stereo unspecified),6.2%[11.4 µM],-0.8%[11.5 µM],-2.1%[11.5 µM],/,/,-2.1%[11.4 µM]
c1cc(-c2nc3cc(Cc4ccc5oc(-c6ccncc6)nc5c4)ccc3o2)ccn1,3.2%,0.5%,-1.1%,>57,>76.9,3.6%
CS(=O)(=O)c1ccc(/C=N\NC(N)=S)cc1,7.6%[11.4 µM],-3.1%[11.5 µM],-1.2%[11.5 µM],/,/,0.9%[11.4 µM]
Brc1ccccc1-c1nnc(COc2ncnc3c2cnn3-c2ccccc2)o1,25.1µM*,-8.2%,-3.3%,>57,>76.9,?
c1ccc(CCc2nn3c(C4COc5ccccc5O4)nnc3s2)cc1 (stereo unspecified),15.8µM*,-1.4%,-1.4%,>57,/,?
CCC(=O)Nc1cc2nn(-c3ccc(OC)cc3)nc2cc1C,6.1%,1.4%,-1.7%,3.44*,>76.9,-4.7%
COc1ccc(OC)c(-c2cc(C(=O)N3CCCc4ccccc43)no2)c1,?,-1.6%,-1.5%,>57,>76.9,?
SMILES,HEK293 cAMP ctrl,Casp7 inh,Casp1 inh,Bst PK mod,GBA activity,TSHR agonist
C[N+]1(C)CCO[C@](O)(c2ccccc2)C1,-4.3%[11.4 µM],0.0%[11.5 µM],-1.6%[11.5 µM],/,/,1.0%[11.4 µM]
c1ccc(-n2nnc3c(N4CCOCC4)ncnc32)cc1,4.0%,0.1%,0.2%,9.21*,>76.9,-2.4%
CCOC(=O)C1=C(C)NC(C)=C(C(=O)OCC)C1c1ccc(OC)cc1,3.9%,-6.6%,-10.0%,>57,?,23.1%
Nc1ccc2oc(-c3ccccc3Cl)nc2c1,/,/,/,3*,/,/
Cc1cccc(OCCSc2cc(C)nc(N)n2)c1,31.6µM*,-4.1%,-13.6%,/,/,?
COc1ccc(/C=N/c2nc3ccccc3n2C)cc1OC,-3.1%,-0.2%,0.4%,i,>76.9,-5.2%
CN1/C(=C\C(=O)COc2ccc3c(c2)OCO3)C(C)(C)c2ccccc21,31.6µM*,-14.2%,?,>57,>76.9,?
O=C(c1ccco1)N1CCC(c2nc(-c3ccc(F)cc3)no2)CC1,20µM*,-2.7%,2.5%,>57,>76.9,?
CN(Cc1ccco1)c1ncnc2ccc(-c3cccnc3)cc12,11.8%,-4.5%,0.9%,/,/,1.7%
COc1ccc(CCN(C)CCC[C@@](C#N)(c2cc(OC)c(OC)c(OC)c2)C(C)C)cc1OC,18.4%,0.3%,-1.4%,/,/,/
CC(=O)Nc1ccc(S(=O)(=O)Nc2ccc(NC(=O)c3ccco3)cc2)cc1,20.0%,0.6%,0.6%,>57,10.8*,-6.2%
CCOc1ccc2nc(NCCNC(=O)CC)c(C#N)cc2c1,3.7%,0.6%,-1.4%,>57,>76.9,1.8%
COc1cccc(C(=O)Nc2cc(NC(=O)c3ccco3)ccc2OC)c1,6.7%,0.3%,-0.7%,>57,>76.9,10.8%
Cc1cc(=O)oc2c(OS(C)(=O)=O)c(OS(C)(=O)=O)ccc12,28.0%[11.4 µM],2.2%[11.5 µM],-4.0%[11.5 µM],/,/,/
COc1ccc(C(=O)Nc2ccccc2C(=O)NCc2ccco2)cc1OC,17.0%,-2.1%,-3.5%,>57,>76.9,/
O=C1c2ccccc2C(O)(O)[C@@]1(O)[C@]1(O)C(=O)c2ccccc2C1(O)O,5.6%[11.4 µM],-2.5%[11.5 µM],-0.8%[11.5 µM],/,/,0.5%[11.4 µM]
O=S(=O)(NC1CCCCC1)c1cccc(-c2nnc(-c3ccccc3)o2)c1,20µM*,-5.7%,-2.7%,/,/,?
Cc1ccc(-c2nnc3sc(C4COc5ccccc5O4)nn23)cc1 (stereo unspecified),25.1µM*,-1.0%,0.8%,>57,>76.9,?
CC(=O)N[C@@H]1CONC1=O,1.7%[11.4 µM],-0.2%[11.5 µM],-2.2%[11.5 µM],/,/,1.7%[11.4 µM]
O=C(OCc1c(Cl)cccc1Cl)c1cnccn1,4.8%,-2.6%,-0.2%,4.74*,>76.9,0.5%
Cc1cc(C)cc([N+](=O)[O-])c1,-2.7%,0.4%,-1.2%,/,/,?
C[C@@H]1C=C[C@](Cc2ccccc2)(C(=O)NCCc2c[nH]c3ccccc23)N1C(=O)c1ccccc1,2.51µM*,-6.7%,-0.9%,/,/,?
COc1cc(N=C(N)N=C(N)N)c2ncccc2c1,5.5%[11.4 µM],0.5%[11.5 µM],-4.5%[11.5 µM],/,/,1.9%[11.4 µM]
COc1ccc(OC)c(C2=Nn3c(nnc3-c3cccc(OC(C)C)c3)SC2)c1,25.1µM*,-10.1%,-4.8%,>57,>76.9,?
O=C(COC(=O)CSc1nnc(-c2ccc(Cl)cc2)o1)NCc1ccc2c(c1)OCO2,4.3%,2.0%,-2.7%,>57,11*,-1.2%
O=C(Nc1cccc(C(F)(F)F)c1)N1CCC(c2nc(-c3ccc(F)cc3)no2)CC1,12.3%,-1.3%,-1.9%,>57,?,3.0%
